This passage reports outcome and AC50 results from PubChem BioAssay (EPA / NIEHS).

Assay [1] is described as follows: ATG_E_Box_CIS: Attagene CIS-FACTORIAL HepG2 Assay for human Enhancer Box (E-box) (AID 2282936). The note with it: HepG2 E-box cis-reporter transcription, actives raise or lower the signal. A digest of the protocol: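 HepG2 cells transiently transfected with multiplexed cis-element reporter units, dosed 24 h; reporter mRNA quantified by RT-PCR, 6-FAM labelling, HpaI digestion and capillary electrophoresis. E-box (USF1) signal fitted bidirectionally vs DMSO.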

Assay [2] in a line: ATG_M_61_CIS: Attagene CIS-FACTORIAL HepG2 Assay for M61 Transcription Factor (Internal Marker) (AID 2282937). The note with it: HepG2 Attagene CIS-FACTORIAL M61 internal marker reporter; actives raise or lower the signal. An outline of the steps:
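This endpoint serves as an internal background control within a multiplexed HepG2 cis-reporter panel. Cells are exposed for 24 h; reporter mRNA is amplified, fluorescently labelled and sized by capillary electrophoresis, with DMSO as negative control.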

Assay [3] in a line: ATG_EGR_CIS: Attagene CIS-FACTORIAL HepG2 Assay for human Early Growth Response 1 (EGR1) (AID 2282938). The conditions noted are these: HepG2 Attagene CIS-FACTORIAL EGR reporter mRNA; actives raise or lower the signal. An outline of the steps: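 HepG2, transient MRTU transfection (cis promoters), 24 h compound. RNA → RT (oligo-dT) → PCR → 6-FAM labelling → HpaI cut → CE fluorescence. Bidirectional fit, DMSO baseline.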

Assay [4] in a line: ATG_ERE_CIS: Attagene CIS-FACTORIAL HepG2 Assay for Estrogen Response Element (ERE) (AID 2282940). The conditions noted are these: HepG2 ERE cis-reporter, Attagene RNA transcript; actives raise or lower the signal. A digest of the protocol: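 Human liver cells (HepG2) bearing transiently transfected, promoter-regulated reporter units were exposed 24 h. Reporter mRNA induction was detected by capillary electrophoresis of labelled RT-PCR products and fitted bidirectionally to DMSO.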

Assay [5] is described as follows: ATG_Ets_CIS: Attagene CIS-FACTORIAL HepG2 Assay for human Erythroblast Transformation Specific (ETS) (AID 2282941). The conditions noted are these: HepG2 ETS cis-reporter transcription, actives raise or lower the signal. A digest of the protocol:
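HepG2 cells transiently transfected with cis-promoter reporter transcription units were dosed for 24 h; reporter mRNA was measured by RT-PCR, 6-FAM primer extension, HpaI digestion and capillary electrophoresis, with bidirectional fitting against DMSO baseline.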

For assay [6], the target named is Hepatocyte nuclear factor 3-beta (Homo sapiens) (UniProt Q9Y261). Description: ATG_FoxA2_CIS: Attagene CIS-FACTORIAL HepG2 Assay for human Forkhead box A2 (FOXA2) (AID 2282942). The conditions noted are these: HepG2 cis-reporter transcription factor activity, 24 h; actives raise or lower the signal. A digest of the protocol:
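Cells: HepG2, transient multiplex reporter transfection. Exposure 24 h. Detection: reporter-specific RT-PCR, fluorescent labelling, restriction digest, capillary electrophoresis. Analysis: bidirectional curve fit, DMSO as negative control.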

A short description of assay [7]: ATG_FoxO_CIS: Attagene CIS-FACTORIAL HepG2 Assay for human Forkhead box O (FoxO) (AID 2282943). The conditions noted are these: HepG2 Attagene cis-reporter, FoxO element, mRNA; actives raise or lower the signal. A digest of the protocol: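 Read-out: fluorescence of 6-FAM-labelled reporter cDNA fragments resolved by capillary electrophoresis. Transiently transfected HepG2 cells were dosed for 24 h; activity fitted in both directions relative to DMSO controls.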

Assay [8] is described as follows: ATG_GATA_CIS: Attagene CIS-FACTORIAL HepG2 Assay for human GATA Binding Protein (AID 2282944). The note with it: HepG2 GATA cis-element reporter, Attagene multiplex mRNA; actives raise or lower the signal. An outline of the steps: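 Transfected cis-reporter HepG2 cells were treated with chemicals for 24 hours. Total RNA was then converted to cDNA, amplified with reporter-specific primers and analysed by fluorescent capillary electrophoresis, using DMSO-treated wells as baseline.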

Assay [9] is described as follows: ATG_GLI_CIS: Attagene CIS-FACTORIAL HepG2 Assay for human Zinc Finger Protein GLI1 (AID 2282945). The conditions noted are these: HepG2, Attagene cis-factorial reporter mRNA, GLI element; actives raise or lower the signal. A digest of the protocol: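 Transiently transfected HepG2 cells report endogenous transcription factor activity via cis-element-driven reporter units. After 24 h compound exposure, reporter mRNA was measured by RT-PCR with capillary electrophoresis; bidirectional fitting against DMSO baseline.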

Activity calls are given as the source filed them. Rule for the calls: active = hit-call score of the fitted dose curve at least 0.9, where 1 is the maximum; inactive = score below 0.9.

Hepatocyte nuclear factor 3-beta (Homo sapiens), sequence (Q9Y261 whole entry, looked up): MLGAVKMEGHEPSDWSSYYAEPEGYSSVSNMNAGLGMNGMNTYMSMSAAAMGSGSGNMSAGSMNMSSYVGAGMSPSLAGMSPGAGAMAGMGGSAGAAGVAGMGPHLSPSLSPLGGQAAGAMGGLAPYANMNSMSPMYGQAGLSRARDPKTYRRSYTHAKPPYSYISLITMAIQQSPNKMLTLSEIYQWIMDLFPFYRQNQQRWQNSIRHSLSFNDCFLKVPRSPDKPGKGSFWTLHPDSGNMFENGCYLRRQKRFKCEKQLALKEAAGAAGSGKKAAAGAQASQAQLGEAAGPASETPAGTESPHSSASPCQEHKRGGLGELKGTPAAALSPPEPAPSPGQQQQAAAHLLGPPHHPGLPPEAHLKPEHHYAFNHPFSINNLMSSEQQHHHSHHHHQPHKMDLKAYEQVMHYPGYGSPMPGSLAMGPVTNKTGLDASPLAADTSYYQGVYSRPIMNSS

`CC(C)C(C)(C)C(C)(C)C(C)(C)S`: the result in assay [1], in assay [2], in [3], in assay [4], in [5] and in [6] was inactive. For the same molecule, the outcome in [7], in [8] and in assay [9] was inactive.
On to `O=c1oc(=O)c2cc3c(=O)oc(=O)c3cc12`, for which the outcome in assay [1], in [2], in [3], in [5], in [6] and in assay [8] was inactive. The call in assay [9] was inactive.
As to `CCOC(=O)c1ccccc1OC`, the outcome in assay [1], in assay [2], in assay [3], in assay [5], in [6] and in assay [7] was inactive. Further, the molecule was classed as inactive in assay [8] and in assay [9].
For `Cc1ccc(C=O)s1`, the result in assay [1], in assay [2], in assay [3], in [5], in assay [6] and in assay [7] was inactive. Besides, the molecule was called inactive in assay [8] and in [9].
As for `CCCC(C)C=O` (configuration not stated), the result in [1], in assay [2], in assay [3], in assay [4], in assay [5] and in [6] was inactive. Besides, the result in assay [7], in assay [8] and in assay [9] was inactive.
As to `COc1cc(C=O)ccc1OC(=O)C(C)C`, the outcome in [1], in [2], in assay [3], in assay [5], in assay [6] and in assay [7] was inactive. Also, the call in [9] was inactive.
Consider `CC1(C)[C@H](C(=O)OCc2cccc(Oc3ccccc3)c2)[C@@H]1C=C(Cl)Cl`, for which the outcome in [1], in assay [2], in assay [3], in assay [4], in assay [5] and in assay [6] was inactive. The outcome in assay [8] and in assay [9] was inactive.
On to `CC(=O)C=CC1=C(C)CCCC1(C)C`, for which the outcome in [1], in assay [2], in assay [3], in assay [4], in assay [5] and in [6] was inactive. For the same molecule, the call in assay [7], in assay [8] and in assay [9] was inactive.
For the molecule `O=C(COc1ccc(Cl)cc1)N1CCN(Cc2ccc3c(c2)OCO3)CC1`, the outcome in [1], in assay [2], in assay [4], in [5], in assay [6] and in assay [8] was inactive. The molecule was called inactive in assay [9]. In assay [3], the AC50 was 32.1 µM (active).
`COc1ccc(NC(=O)CC(C)=O)cc1`: the result in [1], in assay [2], in [3], in assay [5], in assay [6] and in assay [7] was inactive. In addition, the outcome in [8] and in assay [9] was inactive.
As for `CC(C)CCCCCCCOC(=O)c1ccc(C(=O)OCCCCCCCC(C)C)c(C(=O)OCCCCCCCC(C)C)c1`, the result in assay [1], in assay [2], in [3], in assay [5], in assay [6] and in assay [7] was inactive. Also, the molecule was classed as inactive in assay [8] and in [9].
Take `O=C(O)CN(CCN(CC(=O)O)CC(=O)O)CCN(CC(=O)O)CC(=O)O`: the result in assay [1], in assay [2], in assay [3], in assay [5], in [6] and in assay [7] was inactive. For the same molecule, the molecule was called inactive in assay [8] and in assay [9].
Take `O=c1cc(-c2ccccc2)oc2cc(O)cc(O)c12`: the AC50 in assay [1] was 25.9 µM (active). Also, the molecule was called inactive in assay [2], in assay [3], in [5], in [6], in assay [8] and in [9].
As for `CC(C)C1CCC(O)CC1` (configuration not stated), the result in assay [1], in [2], in assay [3], in [5], in [6] and in [7] was inactive. In addition, the call in [8] and in [9] was inactive.
On to `COC(C(=O)O)c1ccccc1` (configuration not stated), for which the outcome in [1], in assay [2], in [3], in assay [5], in assay [6] and in [7] was inactive. For the same molecule, the result in [9] was inactive.
In the case of `CC(C)=CCCC(C)CC=O` (configuration not stated), the result in assay [1], in [2], in assay [3], in [5], in [6] and in assay [7] was inactive. For the same molecule, the molecule was called inactive in assay [8] and in assay [9].
With `N#Cc1ccccc1`, the outcome in assay [1], in assay [2], in [3], in assay [5], in assay [6] and in assay [7] was inactive. The outcome in assay [8] and in assay [9] was inactive.
As to `Sc1nc(S)nc(S)n1`, the outcome in assay [1], in assay [2], in [3], in [5], in [7] and in [8] was inactive. Also, the molecule was called inactive in assay [9].
`COC(=O)c1ccc(C)cc1`: the outcome in assay [1], in [2], in [3], in assay [4], in [5] and in [6] was inactive. For the same molecule, in assay [9], the molecule was called inactive.
As for `CC(C)(CO)[N+](=O)[O-]`, the result in [1], in [2], in assay [3], in assay [5], in assay [6] and in assay [7] was inactive. Besides, the call in [8] and in assay [9] was inactive.
Regarding `OC1OC[C@@H](O)[C@H](O)[C@H]1O` (some centres not stated), the outcome in assay [1], in [2], in assay [3], in assay [5], in assay [6] and in assay [7] was inactive. Further, the call in assay [8] and in assay [9] was inactive.
With `CC[C@]12CCCN3CCc4c(n(c5ccccc45)[C@@](O)(C(=O)OC)C1)[C@@H]32`, the result in [1], in assay [2], in assay [3], in [5], in [6] and in [7] was inactive. In addition, the result in assay [8] and in assay [9] was inactive.
On to `CCCCCCCCCCC(CO)CCCCCCCC` (configuration not stated), for which the result in assay [1], in [2], in assay [3], in assay [5], in [7] and in assay [9] was inactive.
Turning to `OC[C@H]1O[C@H](O[C@]2(CCl)O[C@H](CCl)[C@@H](O)[C@@H]2O)[C@H](O)[C@@H](O)[C@H]1Cl`, the result in assay [1], in assay [2], in assay [3], in [5], in assay [6] and in assay [7] was inactive. The call in [9] was inactive.
Turning to `Nc1nc2ccc([N+](=O)[O-])cc2s1`, the result in assay [1], in assay [2], in assay [3], in assay [5], in assay [6] and in assay [7] was inactive. The molecule was classed as inactive in assay [8] and in [9].
`CCCCc1ccc(N)cc1`: the result in assay [1], in [2], in assay [3], in [5], in assay [7] and in [8] was inactive. In addition, the result in [9] was inactive. The AC50 in [4] is 29.6 µM (active).
Take `Cc1cccc(C)c1C`: the outcome in [1], in assay [2], in [3], in assay [5], in assay [7] and in assay [8] was inactive. The call in assay [9] was inactive.
On to `CNCCCC12CCC(c3ccccc31)c1ccccc12`, for which the outcome in [1], in assay [2], in assay [4], in assay [6], in assay [7] and in assay [8] was inactive. The AC50 in [3] was 15.7 µM (active); in assay [5], 11.1 µM (active); in assay [9] it was 15.7 µM (active).
For `CN(CCOc1ccc(CC2SC(=O)NC2=O)cc1)c1ccccn1` (configuration not stated), the result in [1], in assay [2], in assay [3], in assay [5], in assay [6] and in [8] was inactive. For the same molecule, the result in assay [9] was inactive. In [4], the AC50 is 0.0823 µM (active).
As for `Nc1cccc(S(=O)(=O)c2cccc(N)c2)c1`, the outcome in assay [1], in assay [2], in assay [3], in [4], in assay [5] and in assay [6] was inactive. Moreover, the call in assay [8] and in [9] was inactive.
In the case of `CCCCCCCCCCCCCOS(=O)(=O)O`, the result in [1], in assay [2], in assay [3], in assay [5], in [6] and in assay [7] was inactive. Moreover, the outcome in assay [9] was inactive.
As for `COc1ccc(O)cc1`, the result in [1], in [2], in assay [3], in assay [5], in assay [6] and in [7] was inactive. For the same molecule, the molecule was classed as inactive in assay [9].
As for `C=C(C)C(=O)OCc1ccccc1`, the result in [1], in [2], in assay [3], in assay [4], in [5] and in assay [6] was inactive. Besides, the outcome in [7], in assay [8] and in assay [9] was inactive.

A word on the AC50: it is the concentration giving half of the maximal activity seen.
